Assay results reported in PubChem BioAssay AID2284072 (EPA ToxCast).
Active and inactive are the calls of the source. How the source made its calls: active means hit-call score of the fitted dose curve at least 0.9, where 1 is the maximum; inactive means score below 0.9.

The compounds below were run against human CK2 (alpha1/alpha2/beta) Other Protein Kinase, CSNK2A1 (gene 1457) (UniProt P68400) (assay: ERF_TW_ENZ_hCSNK2A1: Eurofins (ERF) Enzymatic Radiometric [10 uM ATP] Assay for human CK2 (alpha1/alpha2/beta) Other Protein Kinase).
Sequence of human CK2 (alpha1/alpha2/beta) Other Protein Kinase, CSNK2A1 (gene 1457) (P68400 whole entry, looked up): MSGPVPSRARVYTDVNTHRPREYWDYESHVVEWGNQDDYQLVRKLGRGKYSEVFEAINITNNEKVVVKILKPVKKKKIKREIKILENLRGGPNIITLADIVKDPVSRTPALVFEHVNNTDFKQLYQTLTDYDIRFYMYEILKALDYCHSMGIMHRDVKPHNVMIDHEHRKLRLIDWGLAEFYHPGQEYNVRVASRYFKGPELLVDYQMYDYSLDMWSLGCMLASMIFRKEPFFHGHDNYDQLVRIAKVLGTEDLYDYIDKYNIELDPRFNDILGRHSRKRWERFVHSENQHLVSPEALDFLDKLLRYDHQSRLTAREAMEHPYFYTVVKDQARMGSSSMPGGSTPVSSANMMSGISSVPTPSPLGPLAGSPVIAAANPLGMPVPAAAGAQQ
Method: ERF_TW_ENZ_hCSNK2A1 is a biochemical, single-readout assay that uses extracted gene-proteins in a cell-free assay. Measurements were taken 0.5 hour after chemical dosing in a 96-well plate. See CK2 (alpha1/alpha2/beta) Human Other Protein Kinase Enzymatic Radiometric Assay [10 uM ATP], Panlabs.ERF_TW_ENZ_hCSNK2A1 is an assay component calculated from the ERF_TW_ENZ_hCSNK2A1 assay. It is designed to measure enzyme activity using a type of enzyme reporter as detected by scintillation counting with radiometry technology.Data from the assay component ERF_TW_ENZ_hCSNK2A1 was analyzed at the assay endpoint, ERF_TW_ENZ_hCSNK2A1, in the positive analysis fitting direction relative to DMSO as the negative control and baseline of activity. Using a type of enzyme reporter, loss-of-signal activity can be used to understand changes in enzymatic activity as they relate to gene CSNK2A1. To generalize the intended target to other relatable targets, this assay endpoint is annotated to the kinase intended target family, where the subfamily is serine/threonine kinase.
CK2a1(h) is incubated with 20mM HEPES pH7.4, 0.15M NaCl, 0.1mM EDTA, 5mM DTT, 0.1% Triton X-100, 165 uM […], 10 mM MgAcetate and [gamma-33P-ATP] (specific activity and concentration as required). The reaction is 17 initiated by the addition of the Mg/ATP mix. […]
In the case of `O=C(/C=C/c1ccc(O)cc1)CC(=O)/C=C/c1ccc(O)cc1`, the AC50 is reported as 2250 nM (active).
